Design in all cases: species or system human, MV4-11 + K-562 + COLO205 + SK-N-BE2 + OVCAR-8
One test deals with CSNK1G1. The following applies: read-out: apparent Kd, compound concentrations: 100 nM and 1000 nM (sheet 'Samples'), n = 1.
The subject of another test is ATM. The settings on record: read-out: apparent Kd, n = 1.
The next test deals with BMP2K. The following applies: read-out: apparent Kd, n = 1.
For the next test, the system named is FER. The settings on record: read-out: apparent Kd, n = 1.
Another test has as its system GRK6. The settings on record: read-out: apparent Kd, compound concentrations: 100 nM and 1000 nM (sheet 'Samples'), n = 1.
In the next test the test system is MELK. The settings on record: read-out: apparent Kd, n = 1.
For the next test, the system named is PRKCQ. The settings on record: read-out: apparent Kd, compound concentrations: 100 nM and 1000 nM (sheet 'Samples'), n = 1.
In the next test the test system is RPS6KA6. The settings on record: read-out: apparent Kd, n = 1.
For the next test, the system named is ULK1. The settings on record: read-out: apparent Kd, n = 1.
Another test relates to ULK3. The following applies: read-out: apparent Kd, n = 1.
The next test relates to VDAC3. The following applies: read-out: apparent Kd, n = 1.
The subject of the next test is IKBKE. The settings on record: read-out: apparent Kd; compound concentrations:100 nM and 1000 nM (sheet 'Samples'); n = 1.
For the next test, the system named is PIK3C3. The following applies: read-out: apparent Kd, n = 1.
In another test the test system is CDK6. The settings on record: read-out: apparent Kd; compound concentrations: 100 nM and 1000 nM (sheet 'Samples'), CATDS: 3.7997833467257401E-2; n = 1.
The next test relates to ILK. The following applies: read-out: apparent Kd; compound concentrations: 100 nM and 1000 nM (sheet 'Samples'), CATDS: 4.6551408852927599E-2; n = 1.
The next test relates to ERN1. The settings on record: read-out: apparent Kd; compound concentrations: 100 nM and 1000 nM (sheet 'Samples'), CATDS: 1.5593168360276599E-2; n = 1.
Another test relates to ERN2. The settings on record: read-out: apparent Kd, compound concentrations: 100 nM and 1000 nM (sheet 'Samples'), n = 1.
A further test deals with MAP4K1. The following applies: read-out: apparent Kd, n = 1.
The next test relates to ICK. The following applies: read-out: apparent Kd; compound concentrations: 100 nM and 1000 nM (sheet 'Samples'), CATDS: 0.109854156237019; n = 1.
The next test deals with CDC42. The following applies: read-out: apparent Kd; compound concentrations:100 nM and 1000 nM (sheet 'Samples'); n = 1.
[1] abbreviates: compound concentrations:100 nM and 1000 nM (sheet 'Samples').

Like-named read-outs stand apart in the source and are kept apart here.

For the compound `CS(=O)(=O)CCNCc1ccc(-c2ccc3ncnc(Nc4ccc(OCc5cccc(F)c5)c(C(F)(F)F)c4)c3c2)o1` [GW576484X], the potency estimated from few doses in the test with CSNK1G1 (CATDS: 5.4638885824274799E-2) was 1620 nM.

For `O=C1N=C(NCc2cccs2)SC1Cc1ccc2ncccc2c1` (stereo not shown) [RO4629078-000], the potency estimated from few doses was 123 nM in the test on ATM (compound concentrations: 100 nM and 1000 nM (sheet 'Samples'), CATDS: 2.5456508312119999E-2); 630 nM with BMP2K (compound concentrations: 100 nM and 1000 nM (sheet 'Samples'), CATDS: 1.0249270291889601E-2); 195 nM in the test with FER (compound concentrations: 100 nM and 1000 nM (sheet 'Samples'), CATDS: 1.87753699623531E-2); 974 nM in the test on GRK6 (CATDS: 8.7219841617169405E-3); 2190 nM with MELK (compound concentrations: 100 nM and 1000 nM (sheet 'Samples'), CATDS: 7.0296492391178304E-3); 52.1 nM in the test on PRKCQ (CATDS: 4.8799216922885302E-2). For the same compound, the potency estimated from few doses with RPS6KA6 (compound concentrations: 100 nM and 1000 nM (sheet 'Samples'), CATDS: 1.4576364077707399E-2) is 301 nM; with ULK1 (compound concentrations: 100 nM and 1000 nM (sheet 'Samples'), CATDS: 1.26661320847058E-2), 394 nM; with ULK3 (compound concentrations: 100 nM and 1000 nM (sheet 'Samples'), CATDS: 7.6579624487381603E-3), 1510 nM.

With `Cl.Cl.Cl.c1ccc(Oc2ccc(Nc3ccnc4cc(-c5ccc(CN6CCNCC6)o5)ccc34)cc2)nc1.c1ccc(Oc2ccc(Nc3ccnc4cc(-c5ccc(CN6CCNCC6)o5)ccc34)cc2)nc1` [GW567142A], the potency estimated from few doses in the test on GRK6 (CATDS: 1.87269868098595E-2) was 1430 nM; with VDAC3 (compound concentrations: 100 nM and 1000 nM (sheet 'Samples'), CATDS: 1.74915256837203E-2), 1830 nM.

As for `Cc1cccc(-c2cc(-c3c[nH]nc3-c3ccccn3)ccn2)c1` [GW679395X], in the test with ULK3 (setting [1]), the potency estimated from few doses is 1450 nM.

With `CCn1cc(-c2ccnc3[nH]c(-c4cccc(CN(C)C)c4)cc23)c(-c2ccc(NC(=O)N(C)C)cc2)n1` [GSK1070916], the potency estimated from few doses is 1960 nM in the test on IKBKE and 1500 nM in the test with PIK3C3 (setting [1]).

As for `CS(=O)(=O)Cc1ccc(Nc2nccc(-c3c(-c4cccc(NC(=O)C5CCCCC5)c4)nn4ncccc34)n2)cc1` [GSK350559A], the potency estimated from few doses in the test with VDAC3 (setting [1]) is 2030 nM.

Take `CN1C(=O)c2ccccc2N(C)c2nc(Nc3cnn(C4CCNCC4)c3)ncc21` [XMD-17-51]: the potency estimated from few doses in the test with BMP2K (compound concentrations: 100 nM and 1000 nM (sheet 'Samples'), CATDS: 1.6944830002157098E-2) was 771 nM; with ULK1 (compound concentrations: 100 nM and 1000 nM (sheet 'Samples'), CATDS: 5.3093581497725799E-2) it was 45.5 nM.

Consider `COc1ccc(Nc2nccc(N3CCC(NC(=O)Nc4ccc5c(c4)OCO5)C3)n2)cc1` (stereo not shown) [GSK1379745A], for which the potency estimated from few doses in the test on CDK6 was 1680 nM; in the test with CSNK1G1 (CATDS: 3.8833809861808503E-2), 1600 nM; in the test on ILK, 1110 nM.

Turning to `CC(C)c1nc(-c2cccc(NS(=O)(=O)c3ccccc3)c2)c(-c2ccnc(Nc3ccc4c(c3)CN(C)CC4)n2)s1` [GSK1649598A], the potency estimated from few doses in the test on ERN1 is 758 nM; in the test with ERN2 (CATDS: 3.39417380215319E-2), 124 nM; in the test on MAP4K1 (compound concentrations: 100 nM and 1000 nM (sheet 'Samples'), CATDS: 1.9870950610889799E-2), 381 nM.

As for `Cn1cc(C2=C(c3cn(CCCO)c4ccccc34)C(=O)NC2=O)c2ccccc21` [RO0317377-000], the potency estimated from few doses is 1460 nM with ICK and 2020 nM with PRKCQ (CATDS: 9.7872401763747702E-2).

Consider `CC(C)c1cc(-c2ccc3c(N)n[nH]c3c2)nc(N)n1` [GSK2250882A], for which the potency estimated from few doses in the test with MELK (setting [1]) is 1300 nM.

For the compound `COc1cccc(-n2ncc3c(N/N=C/c4ccc(C(=O)NCCN(C)C)cc4)ncnc32)c1.Cl` [GW784307A], the potency estimated from few doses with BMP2K (compound concentrations: 100 nM and 1000 nM (sheet 'Samples'), CATDS: 2.5475842805915101E-2) was 2050 nM.

`O=C1N=C(NCCc2cccc(F)c2)S/C1=C\c1ccc2ncccc2c1` [RO4508344-000]: the potency estimated from few doses in the test on ERN2 (CATDS: 7.9069869208326996E-2) was 1660 nM.

`CCc1nc(-c2cccc(N(C)S(=O)(=O)c3ccccc3)c2)c(-c2ccnc(Nc3ccc(N4CCN(C(C)=O)CC4)nc3)n2)s1` [GSK1645895A]: the potency estimated from few doses with PIK3C3 (compound concentrations: 100 nM and 1000 nM (sheet 'Samples'), CATDS: 0.15936807020930999) is 1340 nM.

As to `CNc1nccc(-c2c(-c3ccc(F)cc3)ncn2C2CCN(C)CC2)n1` [SB-222903], in the test with ATM (setting [1]), the potency estimated from few doses is 80.7 nM.

With `COc1cc2ncn(-c3cc(OCc4cccs4)c(C(N)=O)s3)c2cc1OC` [GSK312948A], the figures for the potency estimated from few doses with BMP2K (setting [1]) and with CDC42 were 1430 nM and 1550 nM, respectively.

With `Cl.Cn1c(=O)c(Cc2ccc(F)cc2F)cc2cnc(NC3CCOCC3)nc21` [RO3308757-001], the potency estimated from few doses in the test with ATM (setting [1]) was 247 nM; in the test on FER (setting [1]), 302 nM; in the test on RPS6KA6 (setting [1]) it was 599 nM; in the test with ULK1 (setting [1]) it was 1550 nM.

Regarding `Fc1ccc(-c2c(-c3ccncc3)[nH]c3nccnc23)cc1` [RO1155697-000], the potency estimated from few doses with ULK1 (setting [1]) was 1520 nM.

Take `Cn1cc(-c2cnc(N)c3c(-c4ccc5c(c4)CCN5C(=O)Cc4ccccc4)csc23)cn1` [GSK2593074A]: in the test on MAP4K1 (setting [1]), the potency estimated from few doses is 1630 nM.

For `COc1cc(/C=N/Nc2ncnc3[nH]ncc23)ccc1O` [GW578748X], the potency estimated from few doses in the test on MELK (setting [1]) was 2390 nM.

(Values after article PMC11062922 (Nature Chemical Biology, 2023).)
